ERG-DNA inh: qHTS for Small Molecule Inhibitors of the ERG Ets/DNA interaction; Transcriptional regulator ERG (Homo sapiens), P11308; actives 0.028% (n = 370,000); fluorescence polarization, His-ERG Ets domain / labelled DNA; AID 624246, 2012; Potency, µM (series often up to 76.9 µM), without a hit: at the highest dose FP activity, negative = inhibition, usual class: inhibitors; active = well fitted inhibition curve with a large enough effect in the polarisation, with a control signal flat; inconclusive = small, poorly fitted or top-dose-only effect, or effect the other way, or a change in a side signal; inactive = no such curve, though single readings can be large or run the other way; the % refers to the polarisation;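 note: polarization taken with two DNA probes labelled with fluorescein and Texas red; % of control where 0% means no effect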
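His-tagged ERG Ets domain (1 uM in the protein solution; 300mM KCl, 50mM Tris-HCl, 1mM EDTA, 1mM DTT, pH 7.5) received compound, then a probe mix of 5 nM fluorescein-DNA and 100nM Texas-615-DNA. Fluorescence polarization was read for both dyes.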
B2AR arrestin: qHTS assay of beta-arrestin-biased ligands of beta2-adrenergic receptor; AID 492947, 2010; Potency, µM (titrated, usually from 46.1 µM), inactives show at the top dose activation, actives largely listed as activators; actives 0.02% (n = 330,000); beta-arrestin recruitment to beta2AR, cell-based reporter; Beta-2 adrenergic receptor (Homo sapiens), P07550;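 note: 0% = DMSO controls and full agonism = EC100 isoproterenol or metaproterenol; nearly all actives have a fitted effect of over 65% in size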
Target sequence (P07550 whole entry, looked up): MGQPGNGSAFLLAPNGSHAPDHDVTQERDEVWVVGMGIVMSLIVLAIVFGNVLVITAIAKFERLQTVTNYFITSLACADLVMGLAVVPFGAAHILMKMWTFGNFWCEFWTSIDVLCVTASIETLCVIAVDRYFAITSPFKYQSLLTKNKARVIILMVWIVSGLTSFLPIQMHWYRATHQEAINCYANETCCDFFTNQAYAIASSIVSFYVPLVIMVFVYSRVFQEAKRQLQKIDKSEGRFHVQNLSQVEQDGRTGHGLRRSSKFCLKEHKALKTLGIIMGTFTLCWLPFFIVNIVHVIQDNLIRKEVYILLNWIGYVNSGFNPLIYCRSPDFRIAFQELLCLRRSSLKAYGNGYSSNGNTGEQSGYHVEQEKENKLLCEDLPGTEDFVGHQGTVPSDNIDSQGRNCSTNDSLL
BRCA1 expr up: qHTS Assay to Identify Small Molecule Activators of BRCA1 Expression | actives 1.1% (n = 380,000) | MCF7-BRCA1-FFLuc reporter, luminescence, 48 h; response scale: scaled: vehicle 0%, 10 µM genistein 100% | AID 624202, 2012 | Potency, µM (titrated, usually from 46.1 µM), for the others: top-dose activation, actives largely listed as activators; note: nearly all actives have a fitted effect of over 80% in size
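MCF7-BRCA1-FFLuc cells, 2000/well in phenol-red-free MEM, attached 2 h then treated 48 h at 37 C. Luciferase luminescence read 15 min after reagent; normalized to genistein maximum activation (10microM) and DMSO, concentration-response fitted.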
Mito fusion yeast: qHTS Assay for Small Molecule Inhibitors of Mitochondrial Division or Activators of Mitochondrial Fusion; Potency, µM (doses to about 46.1 µM), without a hit: top-dose growth rescue (activation), most hits filed as activators; S. cerevisiae fusion-defective mutant growth rescue, CellTiterGlo 48 h; actives 0.23% (n = 320,000); AID 485298, 2010; note: % of control where 0% means no effect; nearly all actives have a fitted effect of over 45% in size
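Growth-rescue viability read-out: after 48 h at the non-permissive 37C in glycerol/ethanol YPEG, yeast mitochondrial fusion mutants are measured by CellTiterGlo luminescence; compounds (23 nl pinned per well) restoring growth score as division inhibitors or fusion activators.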
Numbers without * were called inactive; ? = inconclusive; nt = not tested or not shown; [ ] = remark or other dose. Hits are enriched below; roughly 1.2% of the tested compounds scored in any of these assays. Unless noted, calls come from the whole dose curve; as a rule, active = well fitted curve in the direction sought with a large enough effect; inconclusive = small, poorly fitted or top-dose-only effect, or another doubt; inactive = no such curve, though single readings can be large; an effect the other way counts as inactive or inconclusive. Potency is the fitted concentration of half-maximal effect.

SMILES	ERG-DNA inh	B2AR arrestin	BRCA1 expr up	Mito fusion yeast
COc1ccc(C(=O)NC(=O)Nc2ncccc2C)cc1	5.0%	0.3%	2.82µM*	-0.5%
COc1cc2nc(N3CCOCC3)nc(NC(C)C)c2cc1OC	nt	nt	0.9%	nt
O=C(Nc1ccccc1)c1ccc(NC(=O)C2CC2)cc1	2.2%	-0.2%	3.98µM*	-1.4%
Cc1ccc(S(=O)(=O)N2CCN(c3nc(-c4ccc(CN5CCOCC5)s4)nc4ccccc34)CC2)cc1	nt	nt	3.6%	nt
O=C(c1ccccc1O)N1N=C(C(F)(F)F)CC1(O)c1ccc([N+](=O)[O-])cc1 (stereo not drawn)	-2.8%	-0.1%	-20.6%	-15.5%
CCOC(=O)c1sc(-c2ccccc2)nc1C	-6.4%	-0.8%	69.2%	-4.3%
CSc1ccccc1OCc1cc(C(=O)N2CCN(c3ncccn3)CC2)no1	-1.7%	0.1%	76.2%	-0.5%
CC(C)NC(=O)c1ccc(-c2ccccc2C(F)(F)F)o1	nt	0.1%	11.2µM*	13.4%
c1ccc(COc2ccc(-c3csnn3)cc2)cc1	3.2%	-0.1%	5.62µM*	-1.7%
COC(=O)[C@@]12CCCCN1[C@H](c1ccc(-c3ccc(F)cc3)cc1)[C@@H]1C(=O)N(C)C(=O)[C@@H]12	-1.8%	-0.9%	-4.9%	12.6µM*
CSc1ccc(-c2nc3cccc(C)n3c2Nc2ccc(Cl)cc2)cc1	-0.2%	nt	nt	nt
CC(C)C(=O)Nc1cccc(NC(=O)c2cc3ccccc3o2)c1	-1.0%	2.7%	10µM*	18.5%
Cc1ccc(SCn2nnc3ccccc3c2=O)c(C)c1	-20.0%	0.2%	12.6µM*	-1.5%
CCCSCCCNC(=O)C1CCN(C(=O)c2cc3sccc3n2C)CC1	-3.7%	nt	nt	nt
CNC(=O)c1c(Cl)cnn1-c1ccc(C)cc1	-0.4%	3.2%	6.31µM*	4.8%
COc1cccc(CCNC(=O)c2cc(COc3ccc(C)c(C)c3)on2)c1OC	nt	nt	5.62µM*	nt
C/C(=N/NC(=O)c1ccco1)c1ccc(NC(=O)c2ccc(Br)o2)cc1	-1.2%	-0.7%	?	0.6%
Cc1ccc(CNC(=O)Cn2ccn(-c3ccc(C)c(C)c3)c(=O)c2=O)cc1	0.1%	nt	nt	nt
Cc1cccc(C(=O)OCC(=O)c2ccc3c(c2)OCCO3)c1O	-6.4%	0.2%	6.31µM*	nt
CC(=O)Nc1nonc1-c1nnc(SCC(=O)Nc2cccc(C)c2C)n1-c1ccccc1	5.8%	nt	nt	nt
C=CCN1N=C(/C=C/c2ccc(OC)cc2)CCC1=O	-4.1%	-0.1%	?	11.1%
Fc1ccc(/C=C/c2nnc(-c3cccs3)o2)cc1	-4.3%	-0.5%	2µM*	1.0%
Cc1ccc(NC(=O)NCc2c(C)nn(C)c2C)cc1Cl	-2.4%	0.2%	5.01µM*	-0.8%
CC(=O)COc1ccc(-c2csnn2)cc1	-7.2%	-0.6%	81.5%	-1.6%
COc1ccc(OC)c(-c2csc(N(C)C(=O)c3ccco3)n2)c1	2.0%	-0.3%	-1.2%	2.2%
SMILES	ERG-DNA inh	B2AR arrestin	BRCA1 expr up	Mito fusion yeast
CC(C)c1ccc(NC(=O)c2cc3c([nH]c2=O)CC(C)(C)CC3=O)cc1	nt	nt	15.8%	nt
Cc1ccc(OCC(=O)Nc2ccc3c(c2)OCO3)c(C)c1	-4.4%	-0.1%	0.0%	0.2%
COc1ccc(C(=O)CC(=O)c2ccc(OC)cc2)cc1	5.6%	0.1%	47.6%	2.4%
CSc1ccc(S(=O)(=O)Nc2ccc(S(=O)(=O)Nc3ccc(C)cc3)cc2)cc1	4.3%	-0.4%	-14.5%	18.0%
CC1=C(C(=O)Nc2cccc(Cl)c2C)C2(CCCCCC2)OC1=O	6.5%	nt	10.5%	nt
O=C(O)CCc1ccc(-c2ccccc2)n1-c1cccc(C(=O)O)c1	24.2%	0.6%	12.6µM*	0.1%
COc1ccc(NC(=O)C2Cc3ccccc3O/C2=N\O)cc1 (stereo not drawn)	5.6%	0.2%	10µM*	5.6%
COc1ccc(C(CC(=O)c2ccccc2)S(=O)(=O)c2ccc(C)cc2)cc1 (stereo not drawn)	-5.1%	-1.2%	10µM*	0.2%
COc1cccc(OC)c1-c1cc(CCCc2cc(-c3c(OC)cccc3OC)nc3ccccc23)c2ccccc2n1	nt	nt	-72.9%	nt
COc1ccc(C(=O)NCCN2CCOCC2)c(OC)c1	13.3%	-1.1%	-5.8%	-2.4%
CCNC(=S)Nc1ccc2ncoc2c1	-5.0%	-0.2%	10.0%	-0.7%
CCOc1ccccc1NC(=O)C(=O)c1cc(C)n(-c2cccc(C)c2C)c1C	-10.2%	nt	nt	nt
O=[N+]([O-])c1ccc2c(c1)C=C/C2=C/c1ccccc1	nt	nt	-5.6%	nt
Cc1cccc(NC(=O)Cn2c(=O)n(Cc3ccccc3)c(=O)c3oc4ccccc4c32)c1C	-2.3%	nt	nt	nt
O=C1c2ccccc2C(=O)N1CSc1nnc(Nc2ccccc2F)s1	3.3%	0.0%	38.2%	11.4%
Cn1cc(-c2cc3n(n2)CCC(=O)N3CCCC(=O)NCc2ccccc2Cl)c2ccccc21	14.3%	nt	nt	nt
CCOC(=O)Nc1nc2ccccc2s1	-4.2%	0.4%	5.62µM*	3.0%
COc1ccc(C(=O)NC2CCCc3c2cnn3-c2cc(F)cc(F)c2)c(OC)n1 (stereo not drawn)	-5.5%	0.2%	-38.7%	-1.6%
CCOc1ccc(C(=O)Nc2ccc3c(c2)OCCO3)cc1[N+](=O)[O-]	4.5%	-0.4%	45.9%	-0.4%
Cc1nc(C(=O)O)nn1-c1ccc([N+](=O)[O-])cc1	-10.8%	0.2%	-2.4%	-2.1%
COc1ccc2oc(C(=O)NCC3CCCO3)c(C)c2c1 (stereo not drawn)	-1.4%	-0.2%	?	-0.6%
O=C(Cc1cccs1)Nc1nc2c(s1)CCCC2	-0.1%	0.2%	3.98µM*	14.8%
O=C(CCS(=O)(=O)c1ccccc1)N1CCN(c2ccccc2)CC1	1.3%	0.4%	3.16µM*	-3.4%
N/C(=N\OC(=O)c1ccco1)c1ccccc1	nt	-0.2%	5.62µM*	1.4%
Cc1cccn2c(=O)c(C(=O)NCCc3ccccc3)c(O)nc12	1.0%	nt	nt	nt
SMILES	ERG-DNA inh	B2AR arrestin	BRCA1 expr up	Mito fusion yeast
O=C(COc1ccccc1[N+](=O)[O-])Nc1ccc2c(c1)OCO2	-8.8%	-0.2%	10µM*	5.1%
Cc1ccc(-n2nc3c(N4CCCC(C(=O)NCCc5ccccc5)C4)nnc(C)c3c2C)cc1 (stereo not drawn)	-2.4%	nt	nt	nt
Brc1ccccc1OCCCn1cnc2ccccc21	-8.1%	0.3%	11.2µM*	13.6%
CC(=O)c1ccc(NC(=S)Nc2ccc3cn[nH]c3c2)cc1	0.0%	-0.3%	6.31µM*	7.7%
Cc1ccc(NC(=O)CSCc2ccco2)cc1	0.5%	-0.2%	10µM*	15.5%
O=C(NCCSCc1ccco1)Nc1ccc(Cl)cc1	-2.4%	nt	8.91µM*	-7.8%
COc1ccc(C(=O)Cc2cc3cccc(OC)c3oc2=O)cc1	1.1%	-0.5%	15.8µM*	3.6%
O=C(O)CCC(=O)c1ccc(-c2ccccc2)cc1	-9.0%	-0.7%	43.5%	-0.8%
O=C(Cn1cc(SCc2ccccc2Cl)c2ccccc21)N1CCOCC1	nt	-0.4%	11.2µM*	20.0%
Cc1cc(C(=O)NCc2cccs2)no1	-6.3%	-0.1%	1.3%	0.2%
CCOC(=O)c1nn(-c2ccccc2)cc1O	-7.2%	0.1%	?	-9.0%
